Each structure is given as a SMILES string. Counter-ions that a name gives are not always drawn.

The assay concerns Saccharomyces cerevisiae BY4741 SeMeCo community. Description: z-score of subpopulation abundance vs DMSO median, subpopulation auxotrophic for U; higher = larger share of this subpopulation than in DMSO controls. To be noted: 10 µM; 24 h; SM minimal medium; subpopulation (auxotrophy): U. As for the experimental part:
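Fluorescent four-plasmid SeMeCo (self-establishing metabolically cooperating S. cerevisiae BY4741 community; plasmids pH-mRuby2, pL-mWasabi, pU-eCFP, pM-TagRFP657) was grown 24 h in minimal SM medium with each Selleck FDA-approved drug at 10 µM in 384-well plates. Cells were fixed and imaged by high-content confocal microscopy. For each auxotrophic subpopulation (and the prototroph), a z-score gives the deviation from the DMSO vehicle-control population median.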
Regarding `Cc1noc(NS(=O)(=O)c2ccc(N)cc2)c1C` [Sulfisoxazole], the “z-score of subpopulation abundance” value was 0.32.

Take `CC[C@@]1(O)C(=O)OCc2c1cc1n(c2=O)Cc2cc3c(CN(C)C)c(O)ccc3nc2-1` [Topotecan HCl]: the “z-score of subpopulation abundance” value was -1.89.

Regarding `COc1ccnc(C[S+]([O-])c2nc3cc(OC(F)F)ccc3[nH]2)c1OC` (stereo not given) [Pantoprazole], the “z-score of subpopulation abundance” value is -0.43.

For `CC(=O)Oc1ccc(C(=C2CCCCC2)c2ccc(OC(C)=O)cc2)cc1` [Cyclofenil], the “z-score of subpopulation abundance” value was determined as 0.16.

With `CCCCCCCCCCCC(=O)O` [Lauric Acid], the “z-score of subpopulation abundance” value came out at 0.57.

For the molecule `CCn1cc(C(=O)O)c(=O)c2cc(F)c(N3CCN(C)CC3)cc21` [Pefloxacin Mesylate], the “z-score of subpopulation abundance” value came out at 0.14.

Turning to `O=c1[nH]c(=O)n([C@H]2C[C@H](O)[C@@H](CO)O2)cc1/C=C/Br` [Brivudine], the “z-score of subpopulation abundance” value was 0.12.

With `C#CCN[C@@H]1CCc2ccccc21` [Rasagiline], the “z-score of subpopulation abundance” value is 0.2.

`CO/N=C1\C[C@]2(C[C@@H]3C[C@@H](C/C=C(\C)C[C@@H](C)/C=C/C=C4\CO[C@@H]5[C@H](O)C(C)=C[C@@H](C(=O)O3)[C@]45O)O2)O[C@H](/C(C)=C/C(C)C)[C@H]1C` [Moxidectin]: the “z-score of subpopulation abundance” value was found to be 0.66.

As for `Cc1c(OCC(F)(F)F)ccnc1C[S+]([O-])c1nc2ccccc2[nH]1` (stereo not given) [Lansoprazole], the “z-score of subpopulation abundance” value is -0.71.

Turning to `CC(=O)NS(=O)(=O)c1ccc(N)cc1` [Sulfacetamide Sodium], the “z-score of subpopulation abundance” value is 0.86.

As for `C[C@@H]1O[C@@H]1P(=O)(O)O` [Fosfomycin Disodium], the “z-score of subpopulation abundance” value was -0.22.

As to `C[C@H](NCc1ccc(OCc2cccc(F)c2)cc1)C(N)=O` [Safinamide Mesylate], the “z-score of subpopulation abundance” value is -0.34.

Take `CC[C@H](C)C(=O)O[C@H]1C[C@@H](C)C=C2C=C[C@H](C)[C@H](CC[C@@H]3C[C@@H](O)CC(=O)O3)[C@H]21` [Lovastatin]: the “z-score of subpopulation abundance” value worked out at 0.87.

Take `NS(=O)(=O)Cc1noc2ccccc12` [Zonisamide]: the “z-score of subpopulation abundance” value was -0.42.

For the molecule `C[C@@H](NCCCc1cccc(C(F)(F)F)c1)c1cccc2ccccc12` [Cinacalcet HCl], the “z-score of subpopulation abundance” value is -1.21.

Consider `CC1CCc2cc(F)cc3c(=O)c(C(=O)O)cn1c23` (stereo not given) [Flumequine], for which the “z-score of subpopulation abundance” value stood at 0.29.

With `CC(C)N1CCN(c2ccc(OCC3COC(Cn4cncn4)(c4ccc(Cl)cc4Cl)O3)cc2)CC1` (stereo not given) [Terconazole], the “z-score of subpopulation abundance” value was -0.27.

For `CN(Cc1cnc2nc(N)nc(N)c2n1)c1ccc(C(=O)N[C@@H](CCC(=O)O)C(=O)O)cc1` [Methotrexate], the “z-score of subpopulation abundance” value is -2.91.

On to `C[C@@H]1C/C=C/C=C/C=C/C=C/[C@H](O[C@@H]2O[C@H](C)[C@@H](O)[C@H](N)[C@@H]2O)C[C@@H]2O[C@](O)(C[C@@H](O)C[C@H]3O[C@@H]3/C=C/C(=O)O1)C[C@H](O)[C@H]2C(=O)O` [Natamycin], for which the “z-score of subpopulation abundance” value is 4.12.

With `CC(C(=O)O)c1ccc2c(c1)[nH]c1ccc(Cl)cc12` (stereo not given) [Carprofen], the “z-score of subpopulation abundance” value is -3.82.

As to `CCCCOc1cc(C(=O)NCCN(CC)CC)c2ccccc2n1` [Dibucaine HCl], the “z-score of subpopulation abundance” value came to 0.46.

For the molecule `OCCN1CCN(CCCN2c3ccccc3Sc3ccc(Cl)cc32)CC1` [Perphenazine], the “z-score of subpopulation abundance” value turned out to be 0.29.

Consider `COc1ccc(CCN(C)CCCC(C#N)(c2ccc(OC)c(OC)c2)C(C)C)cc1OC` (stereo not given) [Verapamil HCl], for which the “z-score of subpopulation abundance” value was found to be 0.6.

In the case of `CCOC(=O)CCC(=O)O[C@H]1[C@H](O[C@@H]2[C@@H](C)[C@H](O[C@H]3C[C@@](C)(OC)[C@@H](O)[C@H](C)O3)[C@@H](C)C(=O)O[C@H](CC)[C@@](C)(O)[C@H](O)[C@@H](C)C(=O)[C@H](C)C[C@@]2(C)O)O[C@H](C)C[C@@H]1N(C)C` [Erythromycin Ethylsuccinate], the “z-score of subpopulation abundance” value is -0.67.

Consider `CC(C)(C)C(=O)OCOC(=O)[C@@H]1N2C(=O)[C@@H](/N=C/N3CCCCCC3)[C@H]2SC1(C)C` [Pivmecillinam hydrochloride], for which the “z-score of subpopulation abundance” value came to 0.34.

As to `CCC(C)(C)c1ccc(CC(C)CN2C[C@@H](C)O[C@@H](C)C2)cc1` (stereo not given in full) [Amorolfine HCl], the “z-score of subpopulation abundance” value amounted to 1.83.

For the molecule `Cc1[nH]c(=O)c(C#N)cc1-c1ccncc1` [Milrinone], the “z-score of subpopulation abundance” value was determined as 0.34.

As for `CC(C)NC(=N)NC(=N)Nc1ccc(Cl)cc1` [Proguanil], the “z-score of subpopulation abundance” value is 1.07.

For the molecule `CN1CCN(c2cc3c(cc2F)c(=O)c(C(=O)O)cn3-c2ccc(F)cc2)CC1` [Difloxacin hydrochloride], the “z-score of subpopulation abundance” value was -0.57.

Consider `COc1ccc2cc(CCC(C)=O)ccc2c1` [Nabumetone], for which the “z-score of subpopulation abundance” value came to 0.54.

As to `Oc1c(Cl)cc(Cl)cc1Sc1cc(Cl)cc(Cl)c1O` [Bithionol], the “z-score of subpopulation abundance” value worked out at 1.53.

Regarding `CCCCCOc1ccc(-c2ccc(-c3ccc(C(=O)N[C@H]4C[C@@H](O)[C@@H](O)NC(=O)[C@@H]5[C@@H](O)[C@@H](C)CN5C(=O)[C@H]([C@@H](C)O)NC(=O)[C@H]([C@H](O)[C@@H](O)c5ccc(O)cc5)NC(=O)[C@@H]5C[C@@H](O)CN5C(=O)[C@H]([C@@H](C)O)NC4=O)cc3)cc2)cc1`, the “z-score of subpopulation abundance” value amounted to 0.13.

Regarding `CC(C)C(=O)c1c(C(C)C)nn2ccccc12` [Ibudilast], the “z-score of subpopulation abundance” value was 1.05.

On to `COc1cc(O)c(C(=O)Nc2nc(C(=O)NCCN(C(C)C)C(C)C)cs2)cc1OC` [Acotiamide hydrochloride], for which the “z-score of subpopulation abundance” value amounted to 0.89.

As for `CCOc1ccc2ccccc2c1C(=O)N[C@@H]1C(=O)N2[C@@H]1SC(C)(C)[C@@H]2C(=O)O` [Nafcillin Sodium], the “z-score of subpopulation abundance” value is -0.63.

On to `CC(=O)OCC1=C(C(=O)O)N2C(=O)[C@@H](NC(=O)CSc3ccncc3)[C@H]2SC1` [Cephapirin Benzathine], for which the “z-score of subpopulation abundance” value came to 1.05.

For `COC(=O)C1=C(C)NC(C)=C(C(=O)OCCN2CCN(C(c3ccccc3)c3ccccc3)CC2)C1c1cccc([N+](=O)[O-])c1` (stereo not given) [Manidipine], the “z-score of subpopulation abundance” value was -1.02.

Take `Cc1onc(-c2c(F)cccc2Cl)c1C(=O)N[C@@H]1C(=O)N2[C@@H]1SC(C)(C)[C@@H]2C(=O)O` [Flucloxacillin sodium]: the “z-score of subpopulation abundance” value was determined as 0.55.

On to `CC[C@H](Nc1ncnc2[nH]cnc12)c1nc2cccc(F)c2c(=O)n1-c1ccccc1` [Idelalisib (CAL-101, GS-1101)], for which the “z-score of subpopulation abundance” value was determined as 1.09.

Values taken from the supplement of paper PMC8975748.
